Reference: PubChem BioAssay
Values without a mark were called inactive. The rule behind the calls is not given here.

What follows are compounds tested on Aerobactin synthetase IucA (Klebsiella pneumoniae, hypervirulent) (assay: biochemical IucA inhibition screen of LOPAC library by absorbance (AID 1346212;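 note: 100% = no compound wells and 0% = no enzyme wells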)). Conditions: IucA enzyme assay, absorbance (OD) readout; hits give low values;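 tested at 8 µM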.

Structure (SMILES) | remaining activity [%]
CCOC(=O)C12CC1/C(=N\O)c1ccccc1O2 (stereo not drawn) | 108
O=C(O)/C=C1\CCCc2ccccc2C1O (stereo not drawn) | 119
O=C(Nc1nc2ccccc2n1CCN1CCOCC1)c1cccc([N+](=O)[O-])c1 | 120
CCCCCCCCCCCCCCCCCC(=O)OC(CC(=O)O)C[N+](C)(C)C (stereo not drawn) | 96.1
CC(C)(C)NC(=O)[C@H]1CC[C@H]2[C@@H]3CC[C@H]4NC(=O)C=C[C@]4(C)[C@H]3CC[C@]12C | 119
NC(=O)c1cn(Cc2c(F)cccc2F)nn1 | 117
COC(=O)[C@@H](N)Cc1ccc(O)c(O)c1 | 107
C[C@@H]1O[C@@H](O[C@H]2C[C@@H](O)[C@]3(CO)[C@H]4[C@H](O)C[C@]5(C)[C@@H](C6COC(=O)C6)CC[C@]5(O)[C@@H]4CC[C@]3(O)C2)[C@H](O)[C@H](O)[C@H]1O (stereo partly drawn) | 97.8
